Screening data from PubChem BioAssay.
The entries come from a sample that favours hits as a whole.
SARS PLP yeast = qHTS of Yeast-based Assay for SARS-CoV PLP | S. cerevisiae expressing SARS-CoV PLpro, growth rescue | Potency, µM (top dose mostly 32.9 µM), usual class: activators | 0.19% of 330,000 active; calls by dose curve; note: nearly all actives have a fitted effect of over 55% in size
AmpC detergent = qHTS Inhibitors of AmpC Beta-Lactamase (assay with detergent); 0.041% of 370,000 active; AID 485294, 2010; Potency, µM (highest dose often 114 µM), hits mostly inhibitors; AmpC hydrolysis of nitrocefin, absorbance 480 nm, 0.01% Triton; note: nearly all actives have a fitted effect of over 25% in size
Target sequence (P00811 whole entry, looked up): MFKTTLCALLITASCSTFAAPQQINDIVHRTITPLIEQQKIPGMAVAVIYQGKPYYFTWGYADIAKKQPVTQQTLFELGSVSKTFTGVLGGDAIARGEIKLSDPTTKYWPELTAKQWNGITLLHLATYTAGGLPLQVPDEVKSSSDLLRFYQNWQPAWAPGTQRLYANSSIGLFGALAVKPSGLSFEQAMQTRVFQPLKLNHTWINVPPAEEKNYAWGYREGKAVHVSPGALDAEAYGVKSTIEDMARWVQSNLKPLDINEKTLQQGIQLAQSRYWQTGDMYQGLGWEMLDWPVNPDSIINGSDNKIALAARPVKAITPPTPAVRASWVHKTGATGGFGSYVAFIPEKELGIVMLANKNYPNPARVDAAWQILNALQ
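AmpC (5.3 nM in the dispensed reagent) in 20 mM phosphate pH 7.0 with 0.01% (detergent screen) or 0.0001% Triton X-100 was preincubated with compounds for 15 min at room temperature. Nitrocefin was then added from an 800 uM solution, and hydrolysis was followed at 480 nm.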
AMA1 RON2 block = qHTS for Inhibitors of AMA1-RON; Towards Development of Antimalarial Drug Lead: Primary Screen; Plasmodium falciparum AMA1 (3D7) - RON2 peptide interaction; AlphaScreen AMA1-biotinylated RON2 peptide binding; AID 720542, 2013; Potency, µM (top dose mostly 58.2 µM), usual class: inhibitors; 0.2% of 360,000 active; note: nearly all actives have a fitted effect of over 45% in size
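AMA1 (3D7) with his tag at 25 nM final met compounds first, then biotinylated RON2 peptide at 25 nM; detection used donor plus acceptor beads, 10 µg/mL apiece, read by AlphaScreen after 30 min at room temperature.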
Cycloheximide cs = Cycloheximide Counterscreen for Small Molecule Inhibitors of Shiga Toxin; cell reporter, cycloheximide protein synthesis inhibition counterscreen; max response, %; 12% of 300,000 active; AID 2314, 2010; in the data active = max response mostly above about 13%, no sharp cut-off; inactive = mostly below about 14%; note: read at 38.3 µM for the half of the compounds with a filed dose
Shiga inhibitor = A qHTS for Small Molecule Inhibitors of Shiga Toxin; inhibition, % at 38.7 µM; 9.2% of 290,000 active; AID 2315, 2010; Vero cells, Shiga toxin protein synthesis inhibition reporter; in the data active = inhibition mostly above about 28%, no sharp cut-off; inactive = mostly below about 43%
AmpC inh no detg = qHTS Inhibitors of AmpC Beta-Lactamase (assay without detergent); AID 485341, 2010; AmpC nitrocefin hydrolysis, absorbance 480 nm, 0.0001% Triton; Potency, µM (series often up to 57.1 µM), usual class: inhibitors; 0.52% of 330,000 active; P00811; note: nearly all actives have a fitted effect of over 20% in size
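AmpC (5.3 nM in the dispensed reagent) in 20 mM phosphate pH 7.0 with 0.01% (detergent screen) or 0.0001% Triton X-100 was preincubated with compounds for 15 min at room temperature. Nitrocefin was then added from an 800 uM solution, and hydrolysis was followed at 480 nm.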
A number is an active result; i = inactive; ? = inconclusive; nt = no result given; + = active, no number; [ ] = remark or other dose. Unless noted, calls come from the whole dose curve; as a rule, active = well fitted curve in the direction sought with a large enough effect; inconclusive = small, poorly fitted or top-dose-only effect, or another doubt; inactive = no such curve, though single readings can be large; an effect the other way counts as inactive or inconclusive.

SMILES	SARS PLP yeast	AmpC detergent	AMA1 RON2 block	Cycloheximide cs	Shiga inhibitor	AmpC inh no detg
Cc1cccc(NC(=S)NNC(=O)c2ccco2)c1	i	i	i	22.9	+	i
Cn1c(CC(=O)Nc2ccccc2)n[nH]c1=S	i	i	i	i	i	i
COc1ccc(C(=O)/C=C(\C)Nc2ccc(NC(C)=O)cc2)cc1	i	i	i	i	i	i
COc1cc(O)oc1C=Nc1ccc(Cl)cc1	i	i	i	i	i	i
COc1ccc(C(=O)NNC(=O)CSc2nnc(COc3ccc4ccccc4c3)n2C)cc1	i	i	i	i	i	i
Cc1cc2oc(=O)cc(C)c2cc1NC(=O)CCl	i	i	i	30	i	i
COc1cccc(-n2cc3c(=O)n(C)c(=O)n(C)c3c2)c1	i	?	i	24	i	i
CCC1Nc2ncnc(N3CCOCC3)c2N(Cc2ccccc2)C1=O (stereo not given)	i	i	i	nt	nt	i
CC(=O)Nc1ccc(/C=N/OCC(=O)Nc2ccc(C)cc2)cc1	i	i	i[11.6 µM]	22.8	15.2	i
COc1cc(OC)c2c(-c3ccccc3)cc(=O)oc2c1C(CCN1CCCC(C)C1)c1ccc(N(C)C)cc1 (stereo not given)	i	i	16µM	i	i	i
O=C([O-])c1cc(-c2ccccc2)cc(-c2ccccc2)[n+]1Cc1ccccc1	i	i	nt	nt	nt	i
CSc1ncccc1C(=O)OCc1ccccc1Cl	i	i	i	41	i	i
CCC(C)NC(=O)CSc1ccc(S(=O)(=O)N2CCN(Cc3ccccc3)CC2)cn1 (stereo not given)	i	i	i	nt	nt	i
Cc1cc(C)cc(OCC(=O)Nc2ccc3c(c2)OCO3)c1	i	i	10µM	i	i	i
O=C(Nc1ccc(Cl)cn1)C1CC1	i	?	i	i	i	i
Cc1cccc(/C=C/c2nc3ccccc3c(=O)[nH]2)c1	i	i	i	29	112	i
Cc1ccc(C(=O)Oc2oc(-c3ccco3)nc2C=Nc2ccc(Cl)cc2)cc1	i	i	i	35.8	98.6	i
COc1ccc(C2=NNC(c3cccnc3)=Nc3ccccc32)cc1	i	i	i	i	i	i
Cc1cccn2cc(COc3ccc(-c4ccccc4)cc3)nc12	i	i	?	71.4	68.2	i
CC(C)N(Cc1ccccc1)C(=O)COC(=O)CCC(=O)c1ccc(F)cc1	i	i	i	nt	nt	i
CC(C)C(=O)N1CCN(c2ccc(NC(=S)NC(=O)c3cc4ccccc4o3)cc2)CC1	i	i	i	33.4	75.5	i
CCOC(=O)c1cc(C(=O)OCC)cc(-n2cc(O)c(C(=O)OCC)n2)c1	i	i	i	i	i	i
Cc1ccc(C(=O)OCC(=O)c2c[nH]c3ccccc23)cc1	i	i	i	48	81	i
CC(=O)c1ccc(NC(=O)COc2ccccc2-c2nc(-c3ccc(C)cc3)no2)cc1	nt	i	nt	nt	nt	nt
CC(=O)Nc1ccc(NC(=O)CSc2nncn2C)cc1	i	i	i	i	i	i
SMILES	SARS PLP yeast	AmpC detergent	AMA1 RON2 block	Cycloheximide cs	Shiga inhibitor	AmpC inh no detg
COc1ccc(C(=O)c2c[nH]cc2-c2ccccc2)cc1	i	?	i	i	i	i
Cc1onc(-c2ccccc2Cl)c1C(=O)Nc1nc2c(s1)CCCC2	i	i	i	69	127	i
O=c1cc(N2CCN(c3ccc(F)cc3)CC2)[nH]c(=O)n1Cc1ccc(F)cc1	i	i	i	i	i	25µM
COc1ccc(C(=O)Nc2ccc(C(F)(F)F)n(C)c2=O)cc1	i	i	i	19	58	i
CCN(Cc1cnn(C)c1)C(=O)c1cc(COc2cc(C)c(Cl)c(C)c2)on1	i	i	i	24	i	i
CCc1nc2cc(Cl)c(Cl)cc2nc1CC	i	i	i	i	i	i
C=CCn1c(SCC(=O)Nc2ccc(F)cc2F)nnc1-c1cnccn1	i	i	i	26	45	i
